Consider six compounds from PubChem BioAssay (NCATS).

Assay [1] is described as follows: HPAF-II 24hr Apoptosis Induction qHTS against the NCATS CANVASS Library (AID 1347356). The method, boiled down:
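Caspase-Glo 3/7 luminescence, read after 15 min room-temperature development, measures apoptosis in HPAF-II cells treated 24 h at 37 degrees C with an 11-point concentration series; 500 cells/well; doxorubicin control.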

Assay [2] can be described thus: HEK293 18hr Apoptosis Induction qHTS against the NCATS CANVASS Library (AID 1347357). The method, boiled down: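 HEK293 cells (500/well, DMEM + 10% FBS) treated with an 11-point series for 18 h at 37 degrees C. Caspase-3/7 activity read by Caspase-Glo luminescence after 15 min at room temperature.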
Assay [3] can be described thus: HEK293 24hr Apoptosis Induction qHTS against the NCATS CANVASS Library (AID 1347359). In short, it runs like this: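 HEK293 cells (500/well, DMEM + 10% FBS) were exposed to compounds in an 11-point series for 24 hours at 37 degrees C, then caspase-3/7 activity was read by Caspase-Glo DEVD luciferase luminescence after 15 min.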
Assay [4] is described as follows: HPAF-II 18hr Apoptosis Induction qHTS against the NCATS CANVASS Library (AID 1347360). In short, it runs like this:
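HPAF-II cells at 500/well were exposed for 18 h at 37 C to an 11-point compound series. Caspase-3/7 activity was read by Caspase-Glo luminescence after 15 min at RT.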

Assay [5] addresses Luciferin 4-monooxygenase (Photinus pyralis) (UniProt P08659). Put plainly: Firefly luciferase counterscreen qHTS: Assay Interference Panel against the NCATS CANVASS Library (AID 1347363). Note: series mostly up to about 57 µM. In short, it runs like this:
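Purified P. pyralis luciferase was added to compounds (11-point series) preincubated 15 min at room temperature with substrate containing 0.013 mM D-luciferin and 0.013 mM ATP; luminescence was read after 5 min.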

A short description of assay [6]: KB-3-1 Cancer Cell Toxicity qHTS against the NCATS CANVASS Library (AID 1347366). Note: nearly all actives have a fitted effect of over 75% in size. Note: potency is the fitted concentration of half-maximal effect. In short, it runs like this: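 KB-3-1 cells (500/well) in DMEM with 10% FBS were exposed to compounds for 72 h at 37C. Viability was read by CellTiter-Glo luminescence.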
The nature of assay [7]: qHTS for ATAD5 Agonist screened against the NCATS CANVASS Library (AID 1347367).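 Note: luciferase reporter driven by ATAD5 which rises upon DNA damage.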 In short, it runs like this:
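Luciferase reporter under ATAD5 control, stably integrated in HEK293T cells (2000/well). Compounds (11 points) incubated 16 h at 37C; viability read first by CellTiter-Fluor, then luminescence reporting ATAD5 activation. MMS positive control.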

Assay [8] can be described thus: MCF7 Cancer Cell Toxicity qHTS against the NCATS CANVASS Library (AID 1347369). In short, it runs like this: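 MCF7 cells (500/well) were exposed 72 h at 37 °C to compounds in an 11-point series. Viability was read as ATP content by CellTiterGlo luminescence.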
Assay [9] in a line: qHTS for ATAD5 Antagonist screened against the NCATS CANVASS Library (AID 1347370). Note: nearly all actives have a fitted effect of over 65% in size. Note: potency is the fitted concentration of half-maximal effect. The method, boiled down:
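Compounds (11-point) co-dosed with 10 µM 5-FUrd for 16 h at 37 °C onto HEK293T-ATAD5 luciferase reporter cells. Viability measured by CellTiter-Fluor fluorescence, then ATAD5 reporter signal by luminescence.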

Assay [10] can be described thus: J3T Cancer Cell Toxicity qHTS against the NCATS CANVASS Library (AID 1347371). The method, boiled down: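 Cytotoxicity read as CellTiterGlo ATP luminescence after 72 h incubation (37C, 5% CO2) of J3T canine glioma cells (500/well) with an 11-point compound series.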
The target of assay [11] is Nuclear receptor subfamily 1 group I member 3 (Homo sapiens) (UniProt Q14994). In words: qHTS for Constitutive Androstane Receptor (CAR) Antagonist screened against the NCATS CANVASS Library (AID 1347372). Note: potency is the fitted concentration of half-maximal effect. In short, it runs like this:
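Cells were seeded and left 4hr to attach, then received compound at 11 concentrations and 50 nM CITCO. Following 24hr incubation, fluorescence viability and luciferase luminescence were read sequentially.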

The target is the same in assay [12]. Put plainly: qHTS for Constitutive Androstane Receptor (CAR) Agonist screened against the NCATS CANVASS Library (AID 1347373).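 Note: every well also contained 1.5 µM PK11195 alongside the test compound.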 The method, boiled down: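 Agonist mode with 1.5uM PK11195 present: compounds for 24hr on HepG2-hCAR-CYP2B6 cells. CellTiter-Fluor fluorescence (ex 405, em 540 nm) gives viability; ONE-Glo luminescence reports CAR activation.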
Assay [13] in a line: qHTS for H2AX Agonists against the NCATS CANVASS Library (AID 1347378). Note: potency is the fitted concentration of half-maximal effect. In short, it runs like this:
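CHO-K1 cells (1000/well, overnight at 37C) exposed to compounds at several concentrations for 3 hr at 37C, 0.76% DMSO final. Lysates read by TR-FRET (phospho-H2AX S139 Eu-cryptate antibody / H2AX-d2 antibody) after 24 hr at room temperature; 665/615 nm ratio.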

Assay [14] in a line: qHTS for Inflammasome Signaling Inhibitors: IL-1-beta AlphaLISA screen against the NCATS CANVASS Library (AID 1347379).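 Note: human THP-1 cells primed with LPS then triggered with ATP.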 In short, it runs like this:
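Secreted IL-1B from human THP-1 cells quantified by AlphaLISA 16 hr after compound addition (final up to 57.5 uM). A 1 hr compound pretreatment preceded inflammasome activation with 250 ng/mL LPS plus 1.25 mM ATP (final).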

A short description of assay [15]: Inflammasome Signaling qHTS Counterscreen: IL-1-beta AlphaLISA counterscreen against the NCATS CANVASS Library (AID 1347381).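 Note: cell-free check with purified IL-1β in medium and no THP-1 cells; series mostly up to about 57 µM.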 The method, boiled down:
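Purified IL-1-beta (4 pg/well) + compound, 11-pt conc. series; acceptor beads 6 ug/mL + biotin-Ab 0.6 nM final, 1 h RT; SA-donor 24 ug/ml final, 30 min dark RT; read ex 680/em 615.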

Assay [16] in a line: Cytotoxicity qHTS for assessment of Hepg2 cells membrane integrity screened against the NCATS CANVASS Library (AID 1347387). In short, it runs like this:
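Membrane damage quantified as fluorescent LDH-release signal (ex 560, em 590 nm) in HepG2 cells treated 5 hr at 37C. qHTS format, 11 concentrations spanning 0.59 nM - 46 uM final, cells plated at 2000 per well the night before.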

The nature of assay [17]: Viability qHTS for inhibitors of the SERCaMP assay screened against the NCATS CANVASS Library (AID 1347400). Note: series mostly up to about 92 µM; nearly all actives have a fitted effect of over 70% in size. In short, it runs like this: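 CellTiter-Glo luminescence measured cytotoxicity after 48 h at 37C of compound treatment (11-point series). Cells were SH-SY5Y-GLuc SERCaMP MJH297 derivatives, seeded at 1000 per well 4 h beforehand.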
Assay [18] has as its system NAD(P)H diaphorase (Clostridium kluyveri). Put plainly: Diaphorse counterscreen qHTS: Assay Interference Panel against the NCATS CANVASS Library (AID 1347362). In short, it runs like this: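 Clostridium kluyveri diaphorase in PBS with 0.01% Tween-20 was preincubated 15 min at room temperature in the dark with compounds (11-point series). Resorufin fluorescence (ex 525/20, em 598/25) was read 5 min after adding resazurin/NADH.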

Assay [19] in a line: 10-beta competent E. coli microbial cell viability qHTS against the NCATS CANVASS Library (AID 1347376). Note: series mostly up to about 46 µM. The method, boiled down: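 Read-out: BacTiter-Glo ATP luminescence, taken 20 min after reagent addition. Beforehand, 10-beta competent E. coli at 0.2 OD had been incubated overnight at 37C with compounds at 11 concentrations.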
Assay [20] in a line: G06 Cancer Cell Toxicity qHTS against the NCATS CANVASS Library (AID 1347368). Note: nearly all actives have a fitted effect of over 60% in size. Note: potency is the fitted concentration of half-maximal effect. The method, boiled down: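 Viability measured by CellTiterGlo ATP luminescence after 72 hr at 37C, 5% CO2. Canine G06 glioma cells plated at 500/well. Compounds tested as 11-point qHTS titrations.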

Values without a mark were called inactive. Records with an inconclusive call do not appear. Calls of active or inactive are those of the source. Calls come from the whole dose curve; as a rule, active = well fitted curve in the direction sought with a large enough effect; inconclusive = small, poorly fitted or top-dose-only effect, or another doubt; inactive = no such curve, though single readings can be large; an effect the other way counts as inactive or inconclusive.

Nuclear receptor subfamily 1 group I member 3 (Homo sapiens), sequence (Q14994 whole entry, looked up): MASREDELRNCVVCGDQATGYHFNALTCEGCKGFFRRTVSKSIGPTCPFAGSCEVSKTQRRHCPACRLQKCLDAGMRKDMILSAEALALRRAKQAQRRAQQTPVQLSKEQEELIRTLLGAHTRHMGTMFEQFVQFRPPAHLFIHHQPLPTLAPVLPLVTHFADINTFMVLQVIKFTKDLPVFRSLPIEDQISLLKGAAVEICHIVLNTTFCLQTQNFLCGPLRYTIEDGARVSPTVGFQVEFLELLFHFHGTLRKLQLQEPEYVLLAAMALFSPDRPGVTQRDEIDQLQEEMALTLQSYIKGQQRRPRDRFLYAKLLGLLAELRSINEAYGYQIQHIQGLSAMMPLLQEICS
Luciferin 4-monooxygenase (Photinus pyralis), sequence (P08659 whole entry, looked up): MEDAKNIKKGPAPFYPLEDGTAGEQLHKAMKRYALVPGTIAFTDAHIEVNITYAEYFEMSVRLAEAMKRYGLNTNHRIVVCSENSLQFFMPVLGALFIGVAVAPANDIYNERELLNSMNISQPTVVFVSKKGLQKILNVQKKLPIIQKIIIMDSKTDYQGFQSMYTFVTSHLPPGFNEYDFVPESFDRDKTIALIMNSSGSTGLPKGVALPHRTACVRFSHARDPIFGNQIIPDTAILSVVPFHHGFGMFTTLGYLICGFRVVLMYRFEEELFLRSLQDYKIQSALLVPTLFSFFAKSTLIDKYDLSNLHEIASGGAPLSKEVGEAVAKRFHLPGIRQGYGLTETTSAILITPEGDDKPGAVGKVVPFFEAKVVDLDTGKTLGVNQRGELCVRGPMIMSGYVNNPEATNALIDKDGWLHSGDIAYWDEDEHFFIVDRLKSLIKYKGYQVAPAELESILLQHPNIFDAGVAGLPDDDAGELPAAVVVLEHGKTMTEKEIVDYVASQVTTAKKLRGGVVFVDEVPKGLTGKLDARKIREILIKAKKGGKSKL

Take `Cc1occ2c1C(=O)c1c(cc(O)c(O)c1O)C2=O`: the compound was classed as inactive in assay [1], in [15] and in assay [16]. Besides, the Potency entry in assay [2], in assay [3], in assay [4], in assay [5], in [6] and in assay [7] was “inactive” in each case. For the same compound, the Potency entry in assay [8], in assay [9], in assay [10], in assay [11], in [12] and in assay [14] was “inactive” in each case. Further, the Potency result in assay [17] was “inactive”. In addition, the Potency in [13] is 24.4 µM (active).
With `C/C1=C/[C@@H](C)[C@H](O)[C@@H](O)/C=C/CC/C=C/C(=O)O[C@@H]1[C@H](C)C(=O)CCCC1CC(=O)NC(=O)C1`, the compound was called inactive in assay [1], in [19], in [15] and in assay [16]. In addition, the Potency result in assay [2], in assay [3], in assay [4], in assay [18], in [5] and in assay [6] was “inactive” in each case. Moreover, the Potency entry in assay [7], in assay [8], in assay [9], in assay [10], in assay [11] and in assay [12] was “inactive” throughout. Moreover, the Potency result in [13], in [14] and in assay [17] was “inactive” in each case.
For the compound `CC(C)C[C@@H]1c2c(O)c(C=O)c(O)c(C=O)c2O[C@]2(C)C=C[C@@H](C(C)C)C[C@H]12`, the outcome in assay [1], in assay [19], in [15] and in assay [16] was inactive. The Potency result in [2], in assay [3], in assay [4], in [18], in [5] and in assay [6] was “inactive” each time. Further, the Potency result in [7], in assay [20], in assay [8], in [10], in assay [11] and in assay [12] was “inactive” each time. For the same compound, the Potency entry in [13], in assay [14] and in assay [17] was “inactive” throughout.
For the compound `COc1ccc2[nH]c3c(c2c1)CCN1C[C@H]2C[C@@H](OC(=O)c4cc(OC)c(OC)c(OC)c4)[C@H](OC)[C@@H](OC)[C@H]2C[C@H]31`, the compound was classed as inactive in [1], in assay [19], in assay [15] and in [16]. Besides, the Potency entry in assay [2], in assay [3], in assay [4], in assay [5], in assay [7] and in assay [10] was “inactive” in each case. Besides, the Potency result in assay [11], in assay [13], in assay [14] and in assay [17] was “inactive” throughout. In addition, the Potency in assay [20] was 1.48 µM (active); in assay [9], 6.6 µM (active).
For `COc1cc(O)c(C(=O)[C@@H]2[C@H](CC=C(C)C)C(C)=CC[C@H]2c2ccccc2)c(O)c1`, the Potency entry in assay [3], in [18], in assay [5], in assay [7], in assay [20] and in assay [9] was “inactive” in each case. Besides, the Potency result in assay [10], in [12] and in assay [13] was “inactive” each time. Moreover, the Potency in assay [6] was 20.9 µM (active); in assay [11], 33.1 µM (active). Also, the call in assay [19], in [15] and in assay [16] was inactive.
As to `C[C@]12CC[C@]3(C1)[C@H](CC2=O)C[C@@H](OC(=O)c1ccccc1)[C@H]1[C@](C)(C(=O)O)CCC[C@@]13C`, the compound was classed as inactive in assay [1], in assay [19], in [15] and in assay [16]. The Potency result in assay [2], in assay [3], in assay [4], in assay [18], in assay [5] and in assay [7] was “inactive” throughout. Moreover, the Potency entry in assay [8], in assay [9], in assay [10], in [12], in assay [13] and in [14] was “inactive” each time. The Potency in [6] was 18.7 µM (active).
